Measurements taken from PubChem BioAssay AID493242 (Broad Institute, 2011).
Results with a measured potency or affinity are listed apart. The source made the active and inactive calls. The rule behind the calls is not given here.

Target: Replicative DNA helicase DnaB (Mycobacterium tuberculosis (strain ATCC 25618 / H37Rv)) (UniProt P9WMR3)
Assay: DnaB intein splicing inhibition, Mycobacterium tuberculosis H37Rv, biochemical plate reader, confirmatory dose response (AID 493242)

Replicative DNA helicase DnaB (Mycobacterium tuberculosis (strain ATCC 25618 / H37Rv)), sequence (P9WMR3 whole entry, looked up): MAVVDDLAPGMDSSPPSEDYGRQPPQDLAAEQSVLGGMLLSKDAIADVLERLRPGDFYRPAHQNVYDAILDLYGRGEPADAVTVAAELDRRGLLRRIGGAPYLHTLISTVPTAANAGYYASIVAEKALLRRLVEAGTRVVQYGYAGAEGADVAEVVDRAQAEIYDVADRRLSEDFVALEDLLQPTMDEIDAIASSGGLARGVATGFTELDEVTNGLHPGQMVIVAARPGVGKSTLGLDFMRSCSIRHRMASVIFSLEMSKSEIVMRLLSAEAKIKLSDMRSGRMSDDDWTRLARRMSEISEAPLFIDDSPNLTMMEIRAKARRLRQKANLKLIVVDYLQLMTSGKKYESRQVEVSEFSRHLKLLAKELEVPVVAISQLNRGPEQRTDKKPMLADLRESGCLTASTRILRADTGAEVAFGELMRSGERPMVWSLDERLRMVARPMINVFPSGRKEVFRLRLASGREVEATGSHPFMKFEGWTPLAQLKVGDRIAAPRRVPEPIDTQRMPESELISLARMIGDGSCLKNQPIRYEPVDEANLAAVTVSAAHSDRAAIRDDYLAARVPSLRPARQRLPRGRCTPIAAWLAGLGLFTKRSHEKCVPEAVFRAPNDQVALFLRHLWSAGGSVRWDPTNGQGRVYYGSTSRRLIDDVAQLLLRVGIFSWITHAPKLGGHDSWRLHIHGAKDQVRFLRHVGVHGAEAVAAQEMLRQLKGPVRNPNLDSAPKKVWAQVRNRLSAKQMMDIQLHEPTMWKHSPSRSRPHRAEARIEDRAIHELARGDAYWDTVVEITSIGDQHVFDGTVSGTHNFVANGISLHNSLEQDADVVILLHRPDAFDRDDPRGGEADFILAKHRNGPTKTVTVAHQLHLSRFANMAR

In the case of `Nc1cn(-c2ccccc2)nc1-c1ccc(F)cc1`, the outcome was “inactive”.
